High-throughput results (PubChem)
Shiga toxin inh: A qHTS for Small Molecule Inhibitors of Shiga Toxin. Vero cells, Shiga toxin protein synthesis inhibition reporter. inhibition, % at 38.7 µM. hit rate 9.2% among 290,000; in the data active = inhibition mostly above about 28%, no sharp cut-off; inactive = mostly below about 43%; note: 0% is about no effect
HCMV inh: qHTS Assay for inhibitors of the human cytomegalovirus (HCMV) | hit rate 4.5% among 410,000 | activity change, negative = inhibition, % at 57.5 µM | HFF cells, HCMV-luciferase reporter, 72 h; hits give low values; in the data active = activity change below about -60%; inconclusive = no clear call, values can overlap the other calls; inactive = above about -39%; note: % is set by controls: 0 for no effect and ±100 for the full control effect
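Steps: HFFs plated, 16 h 37C; compounds added; HCMV-luciferase added to MOI 1 PFU/cell; 72 h 37C; OneGlo reagent, 5 min room temperature; luminescence read, normalized to controls.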
HCV inh: qHTS Assay for Inhibitors of Hepatitis C Virus (HCV); Huh7.5.1 HCVcc-Cre infection, luciferase reporter, 44 h; Potency, µM (top dose mostly 41.8 µM), without a hit: at the top dose activity change, negative = inhibition, actives largely listed as inhibitors; hit rate 3.4% among 340,000; note: potency is the fitted concentration of half-maximal effect; % is set by controls: 0 for no effect and ±100 for the full control effect
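1,000 cells/well; 4 h culture; + compound; + HCVcc-Cre (~0.5 moi); 44 h; luciferase substrate, RT 15 min; read 15 sec.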
Pf growth 96h: Primary qHTS for delayed death inhibitors of the malarial parasite plastid, 96 hour incubation. Potency, µM (series often up to 28.7 µM), for inactives: top-dose activity change, negative = inhibition, most hits filed as inhibitors. P. falciparum luciferase reporter growth, 96 h. hit rate 6.9% among 320,000; note: potency is the fitted concentration of half-maximal effect; % is set by controls: 0 for no effect and ±100 for the full control effect
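P. falciparum expressing integrated firefly luciferase grown in erythrocytes (2% hematocrit, 0.05% parasitemia final) with compounds for 96 hours at 37 C, 5% CO2. Growth inhibition read as loss of luminescence after adding luciferase detection reagent.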
Cycloheximide cs: Cycloheximide Counterscreen for Small Molecule Inhibitors of Shiga Toxin; cell reporter, cycloheximide protein synthesis inhibition counterscreen; max response, %; hit rate 12% among 300,000; in the data active = max response mostly above about 13%, no sharp cut-off; inactive = mostly below about 14%; note: read at 38.3 µM for the half of the compounds with a filed dose; 0% is about no effect
Pf growth 48h: Primary qHTS for delayed death inhibitors of the malarial parasite plastid, 48 hour incubation; P. falciparum luciferase growth in erythrocytes, 48 h; Potency, µM (highest dose often 28.7 µM), inactives show top-dose activity change, negative = inhibition, most hits filed as inhibitors; hit rate 5.9% among 310,000; AID 504832, 2011; note: potency is the fitted concentration of half-maximal effect; % is set by controls: 0 for no effect and ±100 for the full control effect
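Parasite viability was followed by luminescence of a genomically integrated firefly luciferase. Cultures held 0.1% parasitemia at 2% hematocrit (final), incubated under 5% CO2 at 37 C.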
Starred values were filed as active, the others as inactive; ? = inconclusive; / = no result given; [ ] = dose if it differs, or a comment. Hits are enriched below; roughly 21% of the tested compounds scored in any of these assays. Unless noted, calls come from the whole dose curve; as a rule, active = well fitted inhibition curve with a large enough effect; inconclusive = small, poorly fitted or top-dose-only effect, or another doubt; inactive = no such curve, though single readings can be large or run the other way.

SMILES	Shiga toxin inh	HCMV inh	HCV inh	Pf growth 96h	Cycloheximide cs	Pf growth 48h
O=C(CO)N/N=C/c1ccc(Cl)cc1	-14	9	/	8%	0	1%
COc1cc(/C=C/[N+](=O)[O-])ccc1OCc1cccc(C(=O)O)c1	131*	/	-4%	11%	83*	43%
CCCCNc1ncnc2c1cnn2-c1ccc(C)cc1C	14	69	?	?	15*	?
O=C(COC(=O)c1cc(=O)[nH]c2ccccc12)NCc1ccccc1	/	15	8%	/	/	/
COc1ccc([C@H]2CC(=O)C=C(c3cc(F)ccc3F)C2)cc1OC	/	-3	11µM*	?	/	?
Cc1cc(NC(=O)c2ccc(COc3ccccc3Cl)o2)no1	18	-12	?	-16%	12	-19%
CN[C@H]1[C@@H](O)[C@@H](NC)[C@@H]2O[C@@]3(O)C(=O)C[C@@H](C)O[C@H]3O[C@H]2[C@H]1O	/	/	/	5%[12.8 µM]	/	5%[12.8 µM]
CSc1ccc(C2c3c(-c4ccccc4O)n[nH]c3C(=O)N2Cc2ccncc2)cc1 (centres undefined)	/	-26	/	/	/	/
Cc1cccc(NC(=O)CSc2nnc(-c3cc(C)n(-c4ccccc4)c3C)o2)c1C	33*	6	-18%	?	25*	-35%
N=C1c2ccccc2CN1NC(=O)c1ccc(F)cc1	-5	?	4%	34%	-3	2%
CCOc1nc(C)ccc1-c1noc(-c2ccccn2)n1	34	-3	?	-7%	26*	8%
Cc1nc(NCCOc2ccccc2)sc1C(=O)Nc1ccccc1	92*	40	-29%	66%	59*	68%
COCc1cc(Sc2ccc(Cl)cc2)nc(-c2ccccc2)n1	-13	-14	-21%	0%	-2	?
O=C(NCc1ccccc1)c1ccc(N2C(=O)C3CCCCC3C2=O)cc1 (centres undefined)	-6	-12	3%	-5%	-1	-5%
COc1cc(CN2CCN(Cc3ccc([N+](=O)[O-])cc3)CC2)c([N+](=O)[O-])cc1OC	-7	-76*	-4%	4%	-2	?
CCN(CC)S(=O)(=O)c1ccc(/C=C/C(=O)Nc2ccc(F)c(F)c2F)cc1	38*	-64*	1.4µM*	?	36*	9.3µM*
CCN(CC)CCNC(=O)C(=O)NCC1OCCN1S(=O)(=O)c1ccc([N+](=O)[O-])cc1 (centres undefined)	-7	-5	6%	1%	-5	-1%
C=CCNc1nc(-c2ccc(Cl)cc2)cs1	130*	13	?	/	64*	80%
COc1ccc2[nH]c(=O)c(CNc3cc(C)ccc3C)cc2c1	43*	-28	-27%	-2%	14*	-17%
CCCN(Cc1cc2ccc(C)cc2[nH]c1=O)C(=O)c1cccnc1	30	2	-27%	/	-2	?
O=C(NCc1ccco1)c1ccc2c(c1)OCCO2	26*	52	25%	11%	24*	35%
c1ccc2c(c1)Nc1ccccc1S2	8	/	-9%	4.8µM*	0	12µM*
COc1ccc(C(=O)NC(=S)Nc2ccccc2N2CCCCC2)cc1[N+](=O)[O-]	-14	-11	13µM*	?	-1	0%
COc1ccc(C(C(=O)NC2CCCC2)N(Cc2cccnc2)C(=O)c2snc(C(N)=O)c2N)cc1 (centres undefined)	-3	34	-19%	13µM*	-5	12µM*
CCOC(=O)c1oc2ccc(S(=O)(=O)n3nc(-c4ccccc4)cc3N)cc2c1C	-8	0	1%	?	-3	/
SMILES	Shiga toxin inh	HCMV inh	HCV inh	Pf growth 96h	Cycloheximide cs	Pf growth 48h
CCN(CC1CCCO1)C(=O)c1cc(COc2ccc(F)cc2F)on1 (centres undefined)	17	-8	/	141%	7	51%
COc1ccccc1N1CCN(C(=O)CCC(=O)Nc2nnc(C(C)C)s2)CC1	-8	-3	-9%	12µM*	-2	-5%
COC(=O)[C@]1(C#N)CC(=O)N([C@H](C)[C@H](O)c2ccccc2)[C@@H]1c1ccccc1	/	35	/	/	/	/
CC(C(=O)Nc1ccc(OCc2ccccc2)cc1)N1CCCC1 (centres undefined)	33*	-35	?	0%	28*	76%
O=C(CCn1nc(-c2ccc(Cl)cc2)ccc1=O)NCc1cccnc1	-13	44	2%	4%	21	1.2µM*
O=C(Nc1cccc(Cl)c1)c1c(NC(=O)C(F)(F)F)sc2c1CCCC2	/	-105*	/	/	/	/
CCCCNC(=S)N1CCN(Cc2ccc3c(c2)OCO3)CC1	-13	-39	-13%	35%	-5	-21%
COc1ccc(C)cc1NC(=O)CSc1nc(=O)n(CCCN2CCOCC2)c2c1CCCC2	/	-16	?	?	/	?
CC(C)CNC(=O)c1ccc(Cl)c(NC(=O)COc2ccccc2)c1	-1	/	/	?	-2	-9%
C=C(C)C(=O)Oc1ccc(N=Nc2ccc(C)cc2)ccc1=O	/	0	11µM*	/	/	/
Cc1cccc(N(CC(=O)NCc2ccc3c(c2)OCO3)C(=O)CCC(=O)Nc2ccccn2)c1C	-8	30	-25%	/	-1	5.9µM*
Cc1cccc(N2C(=O)CC(N(O)c3ccccc3)C2=O)c1 (centres undefined)	59	15	8%	13%	28*	46%
O=C1NC[C@H](CCCCN2C[C@H](Cc3ccc(O)cc3)N(CCc3ccccc3)C(=O)C2=O)N(Cc2ccccc2)C1=O	/	-22	/	/	/	/
COCCN(CCOC)C(=O)c1ccc(SCc2ccc(C)cc2)c([N+](=O)[O-])c1	-4	-26	5%	?	5	-3%
COc1ccc(C)cc1-n1c(SCC(=O)Nc2cc(C)on2)nc2sc(C)c(C)c2c1=O	-13	?	?	33%	-5	9.3µM*
CC1Nc2ncnc(N3CCOCC3)c2N(Cc2ccccc2)C1=O (centres undefined)	/	-12	5%	?	/	?
COc1ccc(C)cc1S(=O)(=O)N(CC(=O)N1CCOCC1)Cc1ccccc1	-15	46	16%	-16%	-1	-10%
CC(Cc1ccccc1)NC(=O)c1cc2ccccc2o1 (centres undefined)	141*	5	-3%	-2%	59*	-23%
CCCN1C2CCCC1CC(NC(=O)c1ccc(C(C)(C)C)cc1)C2 (centres undefined)	81	-12	?	0%	13*	11%
COc1ccc2[nH]c3c(c2c1)CCN1C(=O)C(CC(=O)NCCCn2ccnc2)C[C@H](C(=O)N2CCCCC2)[C@@]31C (some centres undefined)	/	8	-12%	/	/	/
CCCS(=O)(=O)NC(=O)C1(C)CCCN(C(=O)c2cc(C)nn2C(C)(C)C)C1 (centres undefined)	/	3	/	/	/	/
